The target of one test is Receptor tyrosine-protein kinase erbB-2 (Homo sapiens) (UniProt P04626). The conditions noted are these: at 0.1 µM.
Sequence of Receptor tyrosine-protein kinase erbB-2 (Homo sapiens) (P04626 whole entry): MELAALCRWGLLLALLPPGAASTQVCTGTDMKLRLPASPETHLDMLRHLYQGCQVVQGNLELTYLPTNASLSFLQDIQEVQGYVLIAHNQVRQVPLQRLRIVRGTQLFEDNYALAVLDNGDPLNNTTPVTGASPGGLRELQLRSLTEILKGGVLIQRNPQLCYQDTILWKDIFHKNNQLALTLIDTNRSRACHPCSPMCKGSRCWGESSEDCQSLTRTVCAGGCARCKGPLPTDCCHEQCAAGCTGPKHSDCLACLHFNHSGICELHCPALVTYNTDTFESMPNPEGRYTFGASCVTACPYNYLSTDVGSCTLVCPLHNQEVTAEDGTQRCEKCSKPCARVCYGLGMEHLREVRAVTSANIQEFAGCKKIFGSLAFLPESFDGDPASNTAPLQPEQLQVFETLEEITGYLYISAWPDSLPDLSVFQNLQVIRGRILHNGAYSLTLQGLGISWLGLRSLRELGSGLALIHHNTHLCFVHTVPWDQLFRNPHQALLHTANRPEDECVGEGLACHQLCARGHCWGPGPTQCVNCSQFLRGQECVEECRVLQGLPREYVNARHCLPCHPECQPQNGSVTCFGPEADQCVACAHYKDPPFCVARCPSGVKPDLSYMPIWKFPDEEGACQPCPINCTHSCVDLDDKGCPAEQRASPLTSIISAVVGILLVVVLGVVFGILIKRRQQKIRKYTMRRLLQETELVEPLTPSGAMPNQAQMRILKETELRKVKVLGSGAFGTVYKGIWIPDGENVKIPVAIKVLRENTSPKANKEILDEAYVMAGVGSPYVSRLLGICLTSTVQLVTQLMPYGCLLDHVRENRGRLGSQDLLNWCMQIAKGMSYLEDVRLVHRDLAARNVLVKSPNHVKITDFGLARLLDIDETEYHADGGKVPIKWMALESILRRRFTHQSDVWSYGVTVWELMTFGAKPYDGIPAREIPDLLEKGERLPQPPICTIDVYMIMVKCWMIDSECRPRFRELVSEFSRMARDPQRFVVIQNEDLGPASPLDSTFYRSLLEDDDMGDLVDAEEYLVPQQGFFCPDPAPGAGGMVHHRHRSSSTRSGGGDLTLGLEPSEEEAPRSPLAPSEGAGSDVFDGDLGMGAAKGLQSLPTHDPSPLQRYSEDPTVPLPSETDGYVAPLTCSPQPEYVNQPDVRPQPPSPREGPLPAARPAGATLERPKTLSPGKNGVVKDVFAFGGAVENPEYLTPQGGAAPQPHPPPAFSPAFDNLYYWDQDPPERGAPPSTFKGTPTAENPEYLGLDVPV
Usually inhibition stands for the change of the read-out against control, counted positive when it falls. For `CN(C)C(=O)O[C@H]1CN[C@H](C#Cc2cc3ncnc(Nc4ccc(OCc5cccc(F)c5)c(Cl)c4)c3s2)C1`, the inhibition was determined as 4%.

`CCS(=O)(=O)c1ccc(OC)c(Nc2ncc(-c3cccc(OC)c3)o2)c1`: the inhibition is -0.52%.

With `COc1cc2ncn(-c3cc(OCc4ccccc4S(C)(=O)=O)c(C#N)s3)c2cc1OC`, the inhibition worked out at 0.83%.

Regarding `[O-][S+]1CCN(Cc2ccc(-c3ccc4ncnc(Nc5ccc(OCc6ccccc6)c(Cl)c5)c4c3)o2)CC1`, the inhibition came to 37.5%.

Regarding `OCc1ccc(-c2nc(-c3ccccn3)c(-c3ccc4c(c3)OCO4)[nH]2)cc1`, the inhibition was found to be 0.45%.

In the case of `COc1cc(/C=N/Nc2ncnc3c2cnn3C(C)C)ccc1O`, the inhibition came to 1.13%.

For the compound `Nc1nccc(-c2c(-c3ccc(F)cc3)nn3cc(C(F)(F)F)ccc23)n1`, the inhibition was 2.01%.

As for `CN(C)CCCn1c(-c2nonc2N)nc2cnccc21`, the inhibition came to 5.72%.

On to `COc1cc(Nc2nccc(-c3cnn4ncccc34)n2)cc(OC)c1`, for which the inhibition is 2.17%.

Take `NS(=O)(=O)c1cccc(-c2cc3ccncc3cc2OCc2ccccc2)c1`: the inhibition amounted to 1.13%.

In the case of `CN1CCN(C(=O)c2ccc(NC(=O)Nc3ccc(N(C)c4ccnc(Nc5ccc(CS(C)(=O)=O)cc5)n4)cc3)cc2)CC1`, the inhibition amounted to 0.08%.

Turning to `Cc1ccc2c(c1)/C(=N/Nc1ccc(S(N)(=O)=O)cc1)C(=O)N2`, the inhibition turned out to be 0.1%.

As for `Cc1ccc(NC(=O)CC2CC2)cc1-c1ccc(C(=O)NCC2CC2)cc1`, the inhibition worked out at 0.13%.

With `CN(c1ccc(NC(=O)Nc2ccc(OC(F)(F)F)cc2)cc1)c1ccnc(Nc2cccc(S(N)(=O)=O)c2)n1`, the inhibition worked out at 2.39%.

Turning to `C[C@@H](Oc1cc(-n2cnc3ccc(OC[C@@H](O)CO)cc32)sc1C(N)=O)c1ccccc1Cl`, the inhibition was 0%.

As for `Cc1ccc(C(=O)NC2CC2)cc1-c1ccc2[nH]ncc2c1`, the inhibition is -5.76%.

With `COc1ccc(-c2nn3ncccc3c2-c2ccnc(Nc3cccc(C(F)(F)F)c3)n2)cc1`, the inhibition was determined as 3.15%.

Regarding `CN(C)C(=O)O[C@@H]1CN[C@@H](C#Cc2cc3ncnc(Nc4ccc(OCc5cccc(F)c5)c(Cl)c4)c3s2)C1`, the inhibition is -1.37%.

On to `CC(C)c1ccc2c(c1)NC(=O)/C2=N/Nc1ccc(S(N)(=O)=O)cc1`, for which the inhibition stood at 3%.

Consider `NS(=O)(=O)c1ccc(NC=C2C(=O)Nc3ccc4ncsc4c32)cc1`, for which the inhibition was 1.93%.

Regarding `C[C@@H](Oc1cc(-n2cnc3ccc(OCC4CCN(C)CC4)cc32)sc1C(N)=O)c1ccccc1C(F)(F)F`, the inhibition was -0.64%.

Turning to `CN(C)c1cc2c(Nc3ccc4c(cnn4Cc4ccccc4)c3)ncnc2cn1`, the inhibition was found to be 53.4%.

Regarding `Cc1ccc(Nc2ccnc(Nc3cccc(C(N)=O)c3)n2)cc1O`, the inhibition stood at 2.41%.

As for `CCS(=O)(=O)c1ccc(OC)c(Nc2nccc(N(C)c3ccc4c(C)n[nH]c4c3)n2)c1`, the inhibition came to 7.28%.

For the compound `COC(=O)Nc1nc2cc(Oc3ccc(NC(=O)Nc4cccc(Br)c4)cc3)ccc2[nH]1`, the inhibition is 3.03%.

Regarding `CC(C)c1ccc(Nc2nccc(-c3cnn4ncccc34)n2)cc1`, the inhibition came out at 0.95%.

As for `NS(=O)(=O)c1ccc(N/N=C2\C(=O)Nc3ccc(Cl)cc32)cc1`, the inhibition amounted to 2.29%.

With `COc1cccc(-n2ncc3c(N/N=C/c4ccc(C)cc4)ncnc32)c1`, the inhibition is 2.26%.

Consider `CCn1c(-c2nonc2N)nc2ccc(F)cc21`, for which the inhibition was found to be 5.65%.

As for `COc1cc2ncnc(Nc3ccc4c(cnn4Cc4ccccc4)c3)c2cc1OC`, the inhibition is 32.4%.

As to `Nc1nccc(C#Cc2cncnc2Nc2ccc(OCc3cccc(F)c3)c(Cl)c2)n1`, the inhibition was -1.45%.

Consider `Cc1cc(-c2ccccn2)cc(C)c1/C=C/c1cncc(-c2nn[nH]n2)c1`, for which the inhibition is -0.2%.

For `CS(=O)(=O)Nc1cccc(-c2ccc3c(NC(=O)C4CC4)n[nH]c3c2)c1`, the inhibition was 0.54%.

Consider `O=C1Nc2ccc(-c3cccnc3)cc2C1=Cc1cc(Br)c(O)c(Br)c1`, for which the inhibition is -0.94%.

For a further test the target is unchanged. The conditions noted are these: at 1 µM.
Regarding `CN(C)C(=O)O[C@H]1CN[C@H](C#Cc2cc3ncnc(Nc4ccc(OCc5cccc(F)c5)c(Cl)c4)c3s2)C1`, the inhibition was determined as 50.4%.

Regarding `CCS(=O)(=O)c1ccc(OC)c(Nc2ncc(-c3cccc(OC)c3)o2)c1`, the inhibition came out at 0.18%.

Take `COc1cc2ncn(-c3cc(OCc4ccccc4S(C)(=O)=O)c(C#N)s3)c2cc1OC`: the inhibition was -1.42%.

In the case of `[O-][S+]1CCN(Cc2ccc(-c3ccc4ncnc(Nc5ccc(OCc6ccccc6)c(Cl)c5)c4c3)o2)CC1`, the inhibition was found to be 72.6%.

As to `OCc1ccc(-c2nc(-c3ccccn3)c(-c3ccc4c(c3)OCO4)[nH]2)cc1`, the inhibition is -3.06%.

On to `COc1cc(/C=N/Nc2ncnc3c2cnn3C(C)C)ccc1O`, for which the inhibition is 3.23%.

`Nc1nccc(-c2c(-c3ccc(F)cc3)nn3cc(C(F)(F)F)ccc23)n1`: the inhibition turned out to be 3.5%.

For the compound `CN(C)CCCn1c(-c2nonc2N)nc2cnccc21`, the inhibition came out at 4.73%.

As for `COc1cc(Nc2nccc(-c3cnn4ncccc34)n2)cc(OC)c1`, the inhibition was -0.98%.

With `NS(=O)(=O)c1cccc(-c2cc3ccncc3cc2OCc2ccccc2)c1`, the inhibition was -3.29%.

For `CN1CCN(C(=O)c2ccc(NC(=O)Nc3ccc(N(C)c4ccnc(Nc5ccc(CS(C)(=O)=O)cc5)n4)cc3)cc2)CC1`, the inhibition turned out to be 3.94%.

With `Cc1ccc2c(c1)/C(=N/Nc1ccc(S(N)(=O)=O)cc1)C(=O)N2`, the inhibition was -4.77%.

As to `Cc1ccc(NC(=O)CC2CC2)cc1-c1ccc(C(=O)NCC2CC2)cc1`, the inhibition was determined as 3.41%.

Regarding `CN(c1ccc(NC(=O)Nc2ccc(OC(F)(F)F)cc2)cc1)c1ccnc(Nc2cccc(S(N)(=O)=O)c2)n1`, the inhibition amounted to 4.23%.

As to `C[C@@H](Oc1cc(-n2cnc3ccc(OC[C@@H](O)CO)cc32)sc1C(N)=O)c1ccccc1Cl`, the inhibition was 0.61%.

For `Cc1ccc(C(=O)NC2CC2)cc1-c1ccc2[nH]ncc2c1`, the inhibition was -4.83%.

For the compound `COc1ccc(-c2nn3ncccc3c2-c2ccnc(Nc3cccc(C(F)(F)F)c3)n2)cc1`, the inhibition amounted to 9.69%.

Take `CN(C)C(=O)O[C@@H]1CN[C@@H](C#Cc2cc3ncnc(Nc4ccc(OCc5cccc(F)c5)c(Cl)c4)c3s2)C1`: the inhibition was 27.1%.

As for `CC(C)c1ccc2c(c1)NC(=O)/C2=N/Nc1ccc(S(N)(=O)=O)cc1`, the inhibition is 2.17%.

Consider `NS(=O)(=O)c1ccc(NC=C2C(=O)Nc3ccc4ncsc4c32)cc1`, for which the inhibition was -0.87%.

Turning to `C[C@@H](Oc1cc(-n2cnc3ccc(OCC4CCN(C)CC4)cc32)sc1C(N)=O)c1ccccc1C(F)(F)F`, the inhibition was determined as 0.08%.

For the compound `CN(C)c1cc2c(Nc3ccc4c(cnn4Cc4ccccc4)c3)ncnc2cn1`, the inhibition was 86.6%.

`Cc1ccc(Nc2ccnc(Nc3cccc(C(N)=O)c3)n2)cc1O`: the inhibition came to 5.7%.

With `CCS(=O)(=O)c1ccc(OC)c(Nc2nccc(N(C)c3ccc4c(C)n[nH]c4c3)n2)c1`, the inhibition was 13.4%.

With `COC(=O)Nc1nc2cc(Oc3ccc(NC(=O)Nc4cccc(Br)c4)cc3)ccc2[nH]1`, the inhibition worked out at 0.8%.

With `CC(C)c1ccc(Nc2nccc(-c3cnn4ncccc34)n2)cc1`, the inhibition stood at 3.22%.

`NS(=O)(=O)c1ccc(N/N=C2\C(=O)Nc3ccc(Cl)cc32)cc1`: the inhibition worked out at 4.3%.

Turning to `COc1cccc(-n2ncc3c(N/N=C/c4ccc(C)cc4)ncnc32)c1`, the inhibition was 3.43%.

Regarding `CCn1c(-c2nonc2N)nc2ccc(F)cc21`, the inhibition was 14%.

In the case of `COc1cc2ncnc(Nc3ccc4c(cnn4Cc4ccccc4)c3)c2cc1OC`, the inhibition turned out to be 83%.

Turning to `Nc1nccc(C#Cc2cncnc2Nc2ccc(OCc3cccc(F)c3)c(Cl)c2)n1`, the inhibition is -8.09%.

With `Cc1cc(-c2ccccn2)cc(C)c1/C=C/c1cncc(-c2nn[nH]n2)c1`, the inhibition turned out to be 8.13%.

For `CS(=O)(=O)Nc1cccc(-c2ccc3c(NC(=O)C4CC4)n[nH]c3c2)c1`, the inhibition was -4.31%.

`O=C1Nc2ccc(-c3cccnc3)cc2C1=Cc1cc(Br)c(O)c(Br)c1`: the inhibition was 4.88%.

Source of the values: ChEMBL document CHEMBL1961873, “Compounds: GSK PKIS; Assays: Nanosyn kinase panel” (2012).
